Screening results from PubChem.
Rows were chosen to be rich in hits. Some 1.4% of all compounds tested hit in one or more screens of this group.
Sa ugtP lethal – growth inhibition of S. aureus ugtP deletion strain | S. aureus RN4220 ugtP deletion, OD600 growth, 16 h | growth inhibition, % (no concentration beside the values) | 330,000 tested, 0.54% active | AID 1259309; in the data active means growth inhibition above about 68%;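 further: plate controls were untreated wells for no effect and antibiotic for full effect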
PrPC surface inh – reduces human prion protein on the cell surface. P04156. 370,000 tested, 0.43% active. cell surface PrPC, TR-FRET read-out. inhibition, % at 13.8 µM; in the data active means inhibition above about 24%; further: 0% = median of the test wells and 100% = reference compound wells
SARS 3CLpro inh – SARS-CoV 3CLpro protease inhibition; recombinant SARS-CoV 3CLpro, quenched FRET peptide cleavage; inhibition, % at 6 µM; 290,000 tested, 0.14% active; AID 1706; in the data active means inhibition above about 12%
BJeLR viability – kills HRASV12-expressing BJeLR cells | inhibition, % (test concentration not listed) | BJeLR (HRASV12) viability, CellTiter-Glo ATP luminescence, 48 h | 300,000 tested, 0.17% active; in the data active means inhibition above about 50%
Sa RN4220 lethal – S. aureus RN4220 growth inhibition | OD600, 16 h | inhibition, % (concentration not given with the values) | 330,000 tested, 0.33% active; in the data active means inhibition above about 85%;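 further: plate controls were untreated cells for no effect and reference antibiotic for full effect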
VHR inh abs – DUSP3 (human) phosphatase inhibition; P51452; inhibition, % at 13.3 µM; recombinant VHR phosphatase, pNPP absorbance; 290,000 tested, 0.52% active; in the data active means inhibition above about 50%
PrPC confirm – confirmation of inhibitors of cell surface human prion protein | shares compounds with PrPC surface inh | cell surface PrPC level, TR-FRET | inhibition, % at 13.8 µM | 1,500 tested, 65% active | AID 743200; in the data active means inhibition above about 25%
LD9 tox – counter-screen for PrPc inhibitors: cytotoxicity in LD9 cells | 1,500 tested, 29% active | inhibition, % at 13.8 µM | AID 743201 | shares compounds with PrPC surface inh | luminescence viability; in the data active means inhibition above about 9.5%
Active calls of the source: *; nt = not tested or not shown.

SMILES	Sa ugtP lethal	PrPC surface inh	SARS 3CLpro inh	BJeLR viability	Sa RN4220 lethal	VHR inh abs	PrPC confirm	LD9 tox
CS(=O)(=O)N(CC(=O)Nc1cccc(F)c1)c1cccc([N+](=O)[O-])c1	-2	-19	1	2	1	16	nt	nt
COc1ccc(CC(N)c2csc(Nc3ncccn3)n2)cc1 (centres undefined)	nt	38*	nt	nt	nt	nt	38*	3
CC(C)c1nc(SCC(=O)N2CC(=O)Nc3ccccc32)c2ccccc2n1	4	80*	0	0	-3	17	104*	0
COc1cccc(/C=C/C(=O)c2c(O)cc(C)oc2=O)c1O	1	-7	-1	-12	8	30	nt	nt
N#CC(C#N)=C(Nc1ccc(F)cc1)SCc1cccc(Br)c1	96*	32*	-1	37	100*	-12	38*	32*
COc1ccc2c(c1)C(C)=CC(C)(C)N2S(=O)(=O)c1ccc(NC(C)=O)cc1	nt	9	3	47	nt	-15	nt	nt
CCCCc1c(Cc2cccc(F)c2)ncn1CCc1ccccc1OC	nt	27*	nt	nt	nt	nt	19	17*
COc1cc2[nH]c(=S)n(NC(=O)c3ccccc3)c(=O)c2cc1OC	18	36*	-3	6	8	30	50*	-4
CC(C)Oc1cccc(C(=O)NC(=S)Nc2cccc(NC(=O)c3ccccc3Cl)c2)c1	-15	-3	0	-4	11	-5	nt	nt
Cc1ccc(Cc2nc(-c3ccncc3)no2)cc1	-7	72*	-2	4	-5	28	5	2
NC(=O)c1cn(C2OC(CO)C(O)C2O)c2ncnc(N)c12 (centres undefined)	-2	56*	1	91*	3	13	58*	40*
COc1ccc(NC(=O)N(C)CC2Oc3ccc(NC(=O)CCN4CCOCC4)cc3C(=O)N(C(C)CO)CC2C)cc1 (centres undefined)	-11	nt	nt	nt	0	nt	nt	nt
CCCCCCCn1c2c(c(=N)c3ccccc31)CCC2	89*	30*	2	16	25	4	31*	15*
COc1ccc(CN(Cc2nc3ccccc3c(=O)[nH]2)C(=O)NC2CCCCC2)cc1	8	25*	-4	3	4	-4	-1	-2
COC(=O)C1=CO[C@@H](C)[C@H]2CN3CCc4c([nH]c5ccccc45)[C@@H]3C[C@H]12	nt	25*	nt	nt	nt	nt	16	-2
COc1ccc(Br)cc1Cn1nnc(C(=O)Nc2ccc3c(c2)OCCO3)c1N	0	25*	4	-2	2	-15	18	0
CC(C)c1oc(=O)cc2c1[C@@H](O)[C@H]1OC(=O)[C@@]3(C)C[C@@H](O)[C@@H](O)[C@@]2(C)C13 (some centres undefined)	nt	64*	4	13	nt	16	58*	11*
COc1ccc(C2=CC(=O)CC(c3ccc(Cl)cc3)C2)cn1 (centres undefined)	1	nt	nt	nt	2	nt	nt	nt
C=C1[C@@H](C)C2[C@H](Cc3ccccc3)NC(=O)[C@]23[C@H](OC(C)=O)/C=C/[C@@](C)(O)C(=O)[C@@H](C)C/C=C/[C@H]3[C@@H]1O (some centres undefined)	nt	43*	nt	nt	nt	nt	38*	2
CC(=O)NC(CSc1cc(C)nc2ccc(Br)cc12)C(=O)O (centres undefined)	11	32*	-2	-3	1	2	57*	-4
CCC(CC)C(=O)Nc1cccc(C(=O)NCc2ccco2)c1	7	-4	-3	2	4	1	nt	nt
Cc1ccccc1NC(=O)CSC(N)=O	7	0	1	-4	-3	-4	nt	nt
O=C(C[n+]1cc(-c2ccc(Cl)cc2)n2c1CCC2)N1c2ccccc2Sc2ccccc21	-14	4	-3	1	11	-2	nt	nt
C#CCOCCOCCOCCNc1nc(N2CCN(C(=O)C(CCCCN)n3cc(C(N)CO)nn3)CC2)nc(N2CCN(C(=O)C(CCC(=O)O)n3cc(C(N)Cc4ccc(O)cc4)nn3)CC2)n1 (centres undefined)	4	nt	nt	nt	5	nt	nt	nt
CCOC1OC(C(=O)O)=CC(c2ccccc2)C1CCCO (centres undefined)	1	nt	nt	nt	4	nt	nt	nt
SMILES	Sa ugtP lethal	PrPC surface inh	SARS 3CLpro inh	BJeLR viability	Sa RN4220 lethal	VHR inh abs	PrPC confirm	LD9 tox
CC(=O)c1cccc(S(=O)(=O)N(Cc2cc3cc4c(cc3[nH]c2=O)OCCO4)CC2CCCO2)c1 (centres undefined)	-2	2	5	-4	8	17	nt	nt
COC(=O)C1=CC(=O)C=C(OC)[C@@]12Oc1cc(C)cc(OC)c1C2=O	nt	59*	nt	nt	nt	nt	1	98*
OCC1OC(n2ccc3c(NO)ncnc32)C(O)C1O (centres undefined)	nt	53*	nt	nt	nt	nt	44*	92*
CCOc1ccc2[nH]cc(C(=O)NCc3ccc(F)cc3)c(=O)c2c1	-6	27*	1	9	6	17	27*	-1
CCCCC1COCCS(=O)(=O)N1Cc1cccc([N+](=O)[O-])c1 (centres undefined)	2	nt	nt	nt	8	nt	nt	nt
Cc1cc(C)nc(NC(=O)c2ccc(COc3ccccc3Cl)cc2)c1	13	27*	4	-10	10	20	24	-2
S=c1nc(COc2ccccc2)[nH]c2ccccc12	nt	14	1	-6	nt	16	nt	nt
Cc1ccc(S(=O)(=O)N2CN(Cc3ccco3)c3nc4ccccc4nc32)cc1	0	0	7	-7	-18	19	nt	nt
CC(Oc1ccc(Cl)cc1Cl)C(=O)NCCCN1CCOCC1 (centres undefined)	5	-7	3	2	2	12	nt	nt
O=C(Nc1ccc2c(c1)OCO2)c1cc(-c2ccc(O)cc2)on1	-7	32*	4	-3	1	6	18	5
COCCCn1c(SCc2ccc(OC)cc2)nc2cc(OC)c(OC)cc2c1=N	-4	119*	3	-15	9	29	6	7
O=c1c2cn[nH]c2[nH]c(=S)n1-c1cccc2ccccc12	3	40*	-4	3	0	-6	46*	-6
CC(=O)n1cc(CO)c2ccccc21	-4	6	1	-5	0	21	nt	nt
CCNC(=O)COC(=O)CCC(=O)c1cccs1	-1	-5	-5	-5	5	4	nt	nt
